Data published in PubChem BioAssay AID1159580 (chemical genetic matrix, 2015).
Where “and” joins values, the source holds several entries; their conditions need not be identical. Equal entries are not always repeated. In all, about 5,500 compounds went through this assay and about 2,000 (36%) were called active. Inconclusive results (about 18%) are left out. No stated cut-off is given here; in the data, active means normalized growth mostly below about 0.91 (no sharp cut-off); inconclusive means no clear call, values can overlap the other calls; inactive means mostly above about 0.92. Some of the results follow.

Test: chemical genetic growth profiling, strain panel (AID 1159580);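 further: tested at 20 µM; growth read once vehicle control cultures reached saturation at 30 °C; 1 = growth at the plate median or of vehicle wells; lower values mean less growth of the strain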
Conditions: S. cerevisiae deletion strains, growth OD

Measured: normalized growth

CCCCC(CC)CN=C(N)NC(N)=NCCCCCCN=C(N)NC(N)=NCC(CC)CCCC (stereo not drawn)
active: locus YAL021C, strain ccr4, active compounds read low 0.063 | locus YAL026C, strain drs2, active compounds read low 0.0642 | locus YAL030W, strain snc1, active compounds read low 0.0574 | locus YBL061C, strain skt5, active compounds read low 0.0589 | locus YBR009C, strain hhf1, active compounds read low 0.0622 | locus YBR021W, strain FUR4, active compounds read low 0.097 | locus YBR023C, strain chs3, active compounds read low 0.064 | locus YBR171W, strain sec66, active compounds read low 0.0773 | locus YBR229C, strain ROT2, active compounds read low 0.056 | locus YBR231C, strain swc5, active compounds read low 0.0612 | locus YBR279W, strain paf1, active compounds read low 0.0581 | locus YCL011C, strain gbp2, active compounds read low 0.0577 | locus YCL016C, strain dcc1, active compounds read low 0.0603 | locus YCL029C, strain bik1, active compounds read low 0.0601 | locus YCL069W, strain vba3, active compounds read low 0.0617 | locus YCR088W, strain abp1, active compounds read low 0.0627 | locus YDL005C, strain med2, active compounds read low 0.0747 | locus YDL035C, strain GPR1, active compounds read low 0.0524 | locus YDL040C, strain nat1, active compounds read low 0.0565 | locus YDL074C, strain BRE1, active compounds read low 0.0887 | locus YDL101C, strain DUN1, active compounds read low 0.0654 | locus YDL134C, strain PPH21, active compounds read low 0.0565 | locus YDL185W, strain tfp1, active compounds read low 0.0566 | locus YDL192W, strain arf1, active compounds read low 0.0604 | locus YDR001C, strain nth1, active compounds read low 0.061 | locus YDR069C, strain doa4, active compounds read low 0.0611 | locus YDR101C, strain arx1, active compounds read low 0.0576 | locus YDR137W, strain rgp1, active compounds read low 0.0839 | locus YDR159W, strain sac3, active compounds read low 0.086 | locus YDR162C, strain NBP2, active compounds read low 0.0531 | locus YDR195W, strain ref2 0.115 | locus YDR297W, strain sur2, active compounds read low 0.0561 | locus YDR318W, strain mcm21, active compounds read low 0.0605 | locus YDR334W, strain swr1, active compounds read low 0.0645 | locus YDR335W, strain msn5, active compounds read low 0.062 | locus YDR388W, active compounds read low 0.0558 | locus YDR392W, strain spt3, active compounds read low 0.0874 | locus YDR502C, strain sam2, active compounds read low 0.0583 | locus YEL003W, strain gim4, active compounds read low 0.054 | locus YEL037C, strain rad23, active compounds read low 0.0582 | locus YEL061C, strain CIN8 (second series), active compounds read low 0.06 | locus YEL061C, strain CIN8, active compounds read low 0.0537 | locus YER015W, strain faa2, active compounds read low 0.0615 | locus YER016W, strain bim1, active compounds read low 0.0587 | locus YER110C, active compounds read low 0.0718 | locus YER111C, strain swi4, active compounds read low 0.0729 | locus YER155C, strain BEM2 (second series), active compounds read low 0.09 | locus YER155C, strain BEM2, active compounds read low 0.0673 | locus YER167W, strain BCK2, active compounds read low 0.0573 | locus YFR010W, strain ubp6, active compounds read low 0.0674 | locus YGL078C, strain dbp3, active compounds read low 0.0573 | locus YGL086W, strain mad1, active compounds read low 0.0562 | locus YGL167C, strain pmr1, active compounds read low 0.071 | locus YGL173C, strain kem1, active compounds read low 0.0685 | locus YGL227W, strain vid30, active compounds read low 0.0653 | locus YGL240W, strain doc1, active compounds read low 0.0743 | locus YGL248W, strain PDE1, active compounds read low 0.0546 | locus YGL253W, strain hxk2, active compounds read low 0.0547 | locus YGR078C, strain PAC10, active compounds read low 0.0524 | locus YGR135W, strain pre9, active compounds read low 0.0595 | locus YGR252W, strain gcn5, active compounds read low 0.113 | locus YHR013C, strain ard1, active compounds read low 0.109 | locus YHR027C, strain rpn1, active compounds read low 0.0612 | locus YHR030C, strain SLT2, active compounds read low 0.0544 and 0.0908 | locus YHR079C, strain IRE1 (second series), active compounds read low 0.0569 | locus YHR079C, strain IRE1, active compounds read low 0.106 | locus YHR094C, strain hxt1, active compounds read low 0.0581 | locus YHR129C, strain ARP1, active compounds read low 0.0586 | locus YHR142W, strain chs7, active compounds read low 0.0728 | locus YHR200W, strain rpn10, active compounds read low 0.0601 | locus YIL066C, strain RNR3, active compounds read low 0.0539 | locus YIL073C, strain SPO22, active compounds read low 0.104 | locus YIL125W, strain kgd1, active compounds read low 0.0595 | locus YIR030C, strain dcg1, active compounds read low 0.0594 | locus YJL092W, strain hpr5, active compounds read low 0.0605 | locus YJL095W, strain BCK1 (second series), active compounds read low 0.0569 | locus YJL095W, strain BCK1, active compounds read low 0.0657 and 0.0991 | locus YJL115W, strain asf1, active compounds read low 0.0737 | locus YJL129C, strain trk1, active compounds read low 0.0818 | locus YJL134W, strain LCB3, active compounds read low 0.0522 | locus YJL154C, strain vps35, active compounds read low 0.0612 | locus YJL164C, strain tpk1, active compounds read low 0.06 | locus YJL166W, strain qcr8, active compounds read low 0.0603 | locus YJL168C, strain set2, active compounds read low 0.0617 | locus YJL187C, strain SWE1 (second series), active compounds read low 0.0584 | locus YJR043C, strain POL32, active compounds read low 0.0684 | locus YJR066W, strain TOR1, active compounds read low -0.00183 | locus YJR075W, strain HOC1, active compounds read low 0.0661
